Measured values from PubChem BioAssay (Tox21).
Results filed as inconclusive are left out. Active and inactive are the calls of the source. Calls follow the shape of the dose curve; as a rule, active = well fitted cell-killing curve with a large enough effect in the repeat runs; inconclusive = weak or mixed curves, or effect the other way; inactive = flat fitted curve, though single readings scatter.

Test: qHTS assay to identify small molecule agonists of the constitutive androstane receptor (CAR) signaling pathway - cell viability counter screen (AID 1224836); also: nearly all actives have a fitted effect of over 45% in size
Details: HepG2-CYP2B6-hCAR viability, CellTiter-Fluor, 23 h, PK11195 added to every well; series mostly up to 92.4 µM; viability change, negative = cytotoxic: at the top concentration
Excerpt: U.S. Tox21 Program National Center for Advancing Translational Sciences [NCATS] NIH Chemical Genomics Center [NCGC] U.S. Environmental Protection Agency [EPA] National Institutes of Environmental Health Sciences [NIEHS] National Toxicology Program [NTP] U.S. Food and Drug Administration [FDA] Tox21 Assay Overview: The constitutive androstane receptor (CAR) is a nuclear receptor which regulates multiple drug metabolizing enzymes (DMEs) and transporters. Activating CAR will generally increase the transcription and subsequent translation of CYP2B6 and CYP3A4. These two DMEs represent about 50% of the drug metabolizing potential in the body. […] Recently, there have also been studies performed indicating CARs role in energy metabolism and cancer therapy. Therefore, inducing CARs activity could have a potential effect on diabetes and cancer. Identifying environmental toxins and compounds which modulate CAR, through the use of the Tox21 10K compound collection, will be an important step in determining the toxicity and potential therapeutic effects these factors will have on the human body. To differentiate true CAR agonists from cytotoxic substances, the assay is multiplexed with a cell viability assay.
Tox21 Assay Protocol Summary: A double-stable (hCAR and CYP2B6-2.2kb) transfected cell line, derived from human hepatoma (HepG2) cells, was utilized for the duration of the quantitative high-throughput screens. The HepG2-CYP2B6-hCAR cells were dispensed at 2500 cells/4 uL/well in 1536-well white solid bottom plates using a Multidrop Combi. After the assay plates were incubated at 37 C/5% CO2 for 4 hrs, 23 nL of compounds at 15 concentrations (from 5-48 columns) or positive control (from 1 to 4 columns) were transferred to the assay plates using a Pintool station. One uL of PK11195 (final concentration = 0.75 uM) was added, using a Flying Reagent Dispenser, inside each well. After a 23 hr incubation period at 37 C/5% CO2, 1 uL of CellTiter-Fluor reagent was added into each well of the assay plates using a Flying Reagent Dispenser. The fluorescence intensity in the plates was then measured using a ViewLux plate reader.
% is scaled to controls: 0 for no effect and ±100 for the full control effect.

SMILES | viability change, negative = cytotoxic
COC(C)(OC)OC | -0.712% (inactive)
CCCCCCCCCCCCCCC(=O)NC(CO)CCCCCCCCCCCCCC (stereo not given) | -0.485% (inactive)
O=C1OCCO1 | 4.34% (inactive)
O=C[O][Al]([O]C=O)[O]C=O | 6.05% (inactive)
CCCCOCC(C)O (stereo not given) | -2.32% (inactive)
Cc1cc(C)c(C(=O)O)c(C)c1 | 2.31% (inactive)
C/C(=C1\CCOC(=O)S1)N(C=O)Cc1cnc(C)nc1N | 5.91% [at 42.5 µM] (inactive)
CCCCOC(=O)C(C)O (stereo not given) | -0.413% (inactive)
CC1CCc2c(N3CCC(O)CC3)c(F)cc3c(=O)c(C(=O)O)cn1c23 (stereo not given) | 7.93% [at 42.5 µM] (inactive)
O=C1CCC(=O)N1Cl | -2.11% (inactive)
CCCC(=O)OCCC(C)CCC=C(C)C (stereo not given) | 0.906% (inactive)
C=C(C)C1CC=C(C)C(=O)C1 (stereo not given) | -0.274% (inactive)
CCCCCCCCCCCCCBr | -3% (inactive)
COC(=O)CCCCC(CCSS/C(CCO)=C(\C)N(C=O)Cc1cnc(C)nc1N)SC(C)=O (stereo not given) | -2.07% [at 42.5 µM] (inactive)
CN(C)CCCO[C@@H]1[C@H]2OC(C)(C)O[C@H]2O[C@@H]1C(O)CO (stereo not given in full) | 7.75% [at 42.5 µM] (inactive)
CCC(C)C(C)=O (stereo not given) | 0.483% (inactive)
CCCSSCCC | 5.02% (inactive)
C=C(C)[C@@H]1CC=C(C)CC1 | 4.64% (inactive)
COc1cc(/C=C/C(N)=O)cc(OC)c1OC | 4.64% [at 42.5 µM] (inactive)
O=S(=O)(O)c1ccc2c(N=Nc3ccc(S(=O)(=O)O)c4ccccc34)c(O)c(S(=O)(=O)O)cc2c1 | -7.02% [at 8.39 µM] (inactive)

SMILES | viability change, negative = cytotoxic
Cc1ccc(C(C)NC(=O)[C@@H](NC(=O)OC(C)C)C(C)C)cc1 (stereo not given in full) | 5.22% (inactive)
CC(=O)O[C@@H]1CC2CCC1(C)C2(C)C (stereo not given in full) | 6.44% (inactive)
C=CCCCCCCCCC(=O)OCCCC | -1.87% (inactive)
CCCC(CC)c1ccccc1 (stereo not given) | 1.42% (inactive)
CCCCCCCCCOC(=O)c1ccccc1C(=O)OCCCCCCCCC | -1.77% (inactive)
C[Si]1(C)O[Si](C)(C)O[Si](C)(C)O[Si](C)(C)O[Si](C)(C)O1 | 0.0651% (inactive)
CC(=O)OC(C)=O | 3.08% (inactive)
CC(O)COC(C)(C)C (stereo not given) | -0.857% (inactive)
CC(C)CO | 6.16% (inactive)
CCCC(=O)OC/C=C(\C)CCC=C(C)C | 4.32% (inactive)
CC(=O)CC(=O)Nc1ccc(C)cc1C | -20.7% (inactive)
CC(C)(C)NC[C@H](O)COc1cccc2c1CCCC2=O | 5.87% [at 42.5 µM] (inactive)
C[C@H]1[C@@H](c2ccccc2)NC(=O)N1C | -1.13% (inactive)
COc1c2occc2c(OC)c2c(=O)cc(C)oc12 | 0.702% [at 42.5 µM] (inactive)
CC(C)Cn1cnc2c1c(=O)n(C)c(=O)n2C | 8.83% [at 42.5 µM] (inactive)
CC(C)c1ccc(C=O)cc1 | -1.03% (inactive)
CC(Oc1cc(Cl)ccc1Cl)C(=O)O (stereo not given) | 8.58% (inactive)
CCOCCOCC | 2.2% (inactive)
O=C=NCC1CCCC(CN=C=O)C1 (stereo not given) | 0.407% (inactive)
CCOC(=O)CC1(C)OCC(C)O1 (stereo not given) | 0.38% (inactive)
